High-throughput results deposited in PubChem by National Center for Advancing Translational Sciences (NCATS).
Compounds with a hit are over-represented: about 11% of the library has one in this group of screens.
3T3 cytotox: Cytotoxic Profiling in NIH 3T3 Cell Line of Diverse Libraries Using Quantitative High-Throughput Screening; NIH 3T3 viability, CellTiter-Glo ATP luminescence, 48-72 h; Potency, µM (doses to about 96.7 µM), without a hit: at the highest dose activity change, negative = cytotoxicity, usual class: inhibitors; 94,000 compounds, 4.3% hits; AID 1345082, 2018; note: nearly all actives have a fitted effect of over 55% in size
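First NIH 3T3 cells are plated at 400 cells/well; next compound is pinned in; then plates incubate 48 or 72 hr at 37 °C; finally CellTiter-Glo is added and luminescence read after 10 min.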
hNpr1 antagonist: Natriuretic polypeptide receptor (hNpr1) antagonism - Primary qHTS; Atrial natriuretic peptide receptor 1 (Homo sapiens), P16066; HEK293 hNpr1 GloSensor cGMP, ANP-stimulated luminescence; Potency, µM (titrated, usually from 46.3 µM), for inactives: top-dose activity change, negative = inhibition, usual class: inhibitors; 76,000 compounds, 1.6% hits; calls by dose curve; note: nearly all actives have a fitted effect of over 60% in size
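Compound pre-incubated 30 min at room temperature on GloSensor-loaded HEK293 cells stably carrying hNpr1 and the pGS-40F cGMP biosensor. Stimulation uses hNppA at 0.1 nM final; luminescence is taken at baseline and 20 min post-agonist.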
Luciferase inh: Firefly luciferase inhibition profiling of diverse chemical library using quantitative high-throughput screening | purified P. pyralis luciferase, luminescence, biochemical | Potency, µM (highest dose often 115 µM), usual class: inhibitors | 76,000 compounds, 2.5% hits | AID 1347043, 2019; note: nearly all actives have a fitted effect of over 65% in size
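Cell-free enzyme assay, 10nM P. pyralis luciferase, luciferin and ATP each at 10uM. Inhibition profiled over a 6-point titration, read as luminescence.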
HEK cytotox: Cytotoxic Profiling in HEK 293 Cell Line of Diverse Libraries Using Quantitative High-Throughput Screening; HEK 293 viability, ATP luminescence (CellTiter-Glo), 48-72 h; Potency, µM (highest dose often 115 µM), for inactives: at the highest dose activity change, negative = cytotoxicity, actives largely listed as inhibitors; 94,000 compounds, 6.6% hits; AID 1345083, 2018; note: nearly all actives have a fitted effect of over 60% in size
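CellTiter-Glo luminescence (cellular ATP) was read after 48 or 72 hr of compound exposure at 37 degree Celsius. Cells were HEK 293 plated at 250 cells/well.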
Active calls of the source: *; [ ] = remark or other dose. Unless noted, calls come from the whole dose curve; as a rule, active = well fitted curve in the direction sought with a large enough effect; inconclusive = small, poorly fitted or top-dose-only effect, or another doubt; inactive = no such curve, though single readings can be large; an effect the other way counts as inactive or inconclusive. % is set by controls: 0 for no effect and ±100 for the full control effect; potency is the fitted concentration of half-maximal effect.

Results for COc1ccc(-c2cc3nc4c(c(=O)n3[nH]2)CN(C(=O)Cc2ccccc2)CC4)cc1 ?
3T3 cytotox: -6.9%; hNpr1 antagonist: 3.5%; Luciferase inh: inconclusive; HEK cytotox: 2.7%

How did O=C1COc2ccc(Nc3ccccc3F)nc2CN1Cc1ccc(F)cc1 do in these assays?
3T3 cytotox: inconclusive; hNpr1 antagonist: -17.5%[70.6 µM]; Luciferase inh: inactive; HEK cytotox: 79.4µM*

Results for COc1ccc(CC(=O)N2CCN(C(=O)c3nc4cccnc4n(-c4ccccc4OC)c3=O)CC2)cc1 ?
3T3 cytotox: -25.4%; HEK cytotox: -2.1%

Results for Cn1c(CNC(=O)CCC[C@@H]2[C@H]3CCCN4CCC[C@@H](CN2Cc2ccccc2)[C@@H]34)nc2ccccc21 ?
3T3 cytotox: inconclusive; hNpr1 antagonist: 0.6%; Luciferase inh: inactive; HEK cytotox: inconclusive

What do the screens show for `COc1ccccc1-c1nc(-c2c(C)noc2C)cc2[nH]c(C)cc12`?
3T3 cytotox: 25.1µM*; hNpr1 antagonist: -13.6%[70.6 µM]; Luciferase inh: inactive; HEK cytotox: inconclusive

How did CC(C)CCN1CCC2(CC1)CC(=O)N(c1ccccc1)c1ccccc1O2 do in these assays?
3T3 cytotox: inconclusive; hNpr1 antagonist: inconclusive; Luciferase inh: inactive; HEK cytotox: 44.7µM*

How did COc1ccc2[nH]c3c(c2c1)CCN(C)C31CCN(C(=O)c2cc(C)nn2C)CC1 do in these assays?
3T3 cytotox: -19.4%; hNpr1 antagonist: -4.3%; Luciferase inh: inactive; HEK cytotox: inconclusive

How did O=C(O)c1cccc(-c2n[nH]c3c2CC(=O)N(CC2CCOCC2)C3)c1 do in these assays?
3T3 cytotox: inconclusive; hNpr1 antagonist: 4.9%[70.6 µM]; Luciferase inh: inactive; HEK cytotox: inactive

Results for CCOc1ccc(-c2cc3c(=O)n(CCNC(=O)Cc4ccccc4C)ccn3n2)cc1 ?
3T3 cytotox: -15.5%; hNpr1 antagonist: -23.9%; Luciferase inh: inconclusive; HEK cytotox: inconclusive

How did COc1ccc(NC(=O)C2CCN(c3cc(C(F)(F)F)ncn3)CC2)cc1OC do in these assays?
3T3 cytotox: -25.0%; hNpr1 antagonist: -19.2%; Luciferase inh: inactive; HEK cytotox: inconclusive

How did COc1ccc(Nc2ccnc(N3CCCC(C(=O)N4CCC(Cc5ccccc5)CC4)C3)n2)cc1 (stereo not drawn) do in these assays?
3T3 cytotox: 28.2µM*; HEK cytotox: 20µM*

Results for COc1cc(-c2ccnc3nc(CCc4ccccc4)nn23)cc(OC)c1OC ?
3T3 cytotox: -17.7%; hNpr1 antagonist: -5.7%; Luciferase inh: inactive; HEK cytotox: -21.3%

What do the screens show for `CCN1c2cc(C(=O)NCc3ccc(OC)c(OC)c3)ccc2C(=O)N2CCCCCC21` (stereo not drawn)?
3T3 cytotox: inconclusive; hNpr1 antagonist: -9.5%; Luciferase inh: inactive; HEK cytotox: 44.7µM*

How did O[C@@H]1CC(CNCC2CCCC2)(COc2ccc(C(F)(F)F)cn2)C[C@@H]1O (stereo partly drawn) do in these assays?
3T3 cytotox: -16.7%; hNpr1 antagonist: inconclusive; Luciferase inh: inactive; HEK cytotox: inconclusive

What do the screens show for `COc1ccc(F)cc1-c1ccc(CN2CCC(NC(=O)NC3CCCC3)C2)cc1` (stereo not drawn)?
3T3 cytotox: 12.6µM*; HEK cytotox: 20µM*

Results for CCc1ccc(C(=O)N2CCC3(CC2)N=C(c2ccc(C)cc2)NO3)cc1 ?
3T3 cytotox: -39.9%; hNpr1 antagonist: inconclusive; Luciferase inh: 39.8µM*; HEK cytotox: inconclusive

Results for COc1ccccc1-c1ccc2ncc(Nc3cccc(N[S+](C)(=O)[O-])c3)n2n1 ?
3T3 cytotox: inconclusive; hNpr1 antagonist: -19.6%[70.6 µM]; Luciferase inh: inactive; HEK cytotox: 63.1µM*

Results for COc1ccc(-c2c(C(=O)Nc3cccc(Cl)c3)nc3sccn23)cc1 ?
3T3 cytotox: inconclusive; HEK cytotox: 63.1µM*

What do the screens show for `O=C(NCCc1ccc(Cl)cc1)c1nc2sccn2c1-c1ccc(C(F)(F)F)cc1`?
3T3 cytotox: 20µM*; HEK cytotox: 39.8µM*

Results for CC1(c2ccccc2)N(Cc2ccccc2F)C(=O)OC12CCN(C(=O)CCc1ccccn1)CC2 (stereo not drawn) ?
3T3 cytotox: inconclusive; hNpr1 antagonist: 2.6%; Luciferase inh: inactive; HEK cytotox: inconclusive

How did CN(C)c1ncc2c(n1)C(C)(C(=O)Nc1ccccc1)CCC2 (stereo not drawn) do in these assays?
3T3 cytotox: inconclusive; hNpr1 antagonist: -1.1%[70.6 µM]; Luciferase inh: inactive; HEK cytotox: inconclusive

Results for CCn1cc(-c2ccc(C)cc2)cc1C(=O)NC(C)c1ccccn1 (stereo not drawn) ?
3T3 cytotox: inconclusive; hNpr1 antagonist: -6.7%; Luciferase inh: inactive; HEK cytotox: 39.8µM*

Results for COc1ccc(-c2onc(C)c2C(=O)NCCc2cccs2)cc1 ?
3T3 cytotox: -31.3%; hNpr1 antagonist: -14.0%; Luciferase inh: inactive; HEK cytotox: 35.5µM*

Results for CS(=O)(=O)N1CCC2(CC1)CC(=O)N(CCCc1ccccc1)C2 ?
3T3 cytotox: 4.9%; hNpr1 antagonist: 5.8%; Luciferase inh: inactive; HEK cytotox: inactive

Results for COc1ccc(F)cc1-c1ccc(CN2CCCCC2C(=O)N2CCc3ccccc3C2)cc1 (stereo not drawn) ?
3T3 cytotox: 39.8µM*; HEK cytotox: 31.6µM*

Results for Cc1nn(-c2ccccc2)c2c1C(C1CC1)N(C1CCN(C(=O)c3ccccc3Cl)C1)C2=O (stereo not drawn) ?
3T3 cytotox: 22.4µM*; HEK cytotox: 35.5µM*

What do the screens show for `O=C(NCc1ccccc1)C1CCCN(Cc2cccc(-c3ccsc3)c2)C1` (stereo not drawn)?
3T3 cytotox: 39.8µM*; HEK cytotox: inconclusive

How did CCNC(=O)C1CCN(C(=O)c2ccc3nc(-c4ccccc4)cn3c2)C1 (stereo not drawn) do in these assays?
3T3 cytotox: inactive; hNpr1 antagonist: -0.5%; Luciferase inh: 35.5µM*; HEK cytotox: -1.8%

What do the screens show for `COc1ccc(C(=O)N2CCN(c3cc(-c4ccc(F)cc4)[nH]n3)CC2)cc1OC`?
3T3 cytotox: inconclusive; hNpr1 antagonist: inconclusive; Luciferase inh: inactive; HEK cytotox: inconclusive

Results for O=c1n(Cc2ccc(F)c(F)c2)nc(C2CCNCC2)n1Cc1ccccc1 ?
3T3 cytotox: -27.1%; hNpr1 antagonist: 0.7%; Luciferase inh: inactive; HEK cytotox: -19.8%

How did COc1ccc(Nc2ccnc(N3CCCC3C(=O)NCc3ccccc3)n2)cc1 (stereo not drawn) do in these assays?
3T3 cytotox: -24.2%; HEK cytotox: inconclusive

How did COc1cccc(-c2cc(C3CCN(C(=O)Nc4cccc(SC)c4)CC3)[nH]n2)c1 do in these assays?
3T3 cytotox: 44.7µM*; hNpr1 antagonist: 1.2%; Luciferase inh: inactive; HEK cytotox: inconclusive
